About 83,000 compounds went through this panel and 20% of them were active in at least one assay; those are over-represented in the sample as a whole.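 The endpoint reported here, percent growth, reads 100 for growth as untreated, 0 for no net growth and -100 for all cells dead.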 Activity calls are given as the source filed them. The calls were made as follows: active = growth percent below 10; inactive = the rest.
Key:
Experiment in all cases: NCI-60 one-dose screen, 48 h (100 = growth as untreated, 0 = no growth, -100 = all killed)
BT-549 breast = settings: 10 µM unless noted
MDA-MB-435 melanoma = settings: 10 µM unless noted
SW-620 colon = settings: 10 µM unless noted
MCF7 breast = settings: 10 µM
HCT-116 colon = settings: 10 µM unless noted
HCC-2998 colon = settings: 10 µM unless noted
KM12 colon = settings: 10 µM unless noted

Measured: growth

O=C1N=c2ccccc2=C1c1sc(=Nc2ccccc2)n(Nc2ccccc2)c1O
inactive: BT-549 breast 106% | SW-620 colon 108% | MCF7 breast 103% | HCT-116 colon 104% | HCC-2998 colon 116% | KM12 colon 103%
active: MDA-MB-435 melanoma -23%

c1ccc(CNc2nc(Nc3ccccc3)nc3ccccc23)cc1
inactive: BT-549 breast 89.2% | MDA-MB-435 melanoma 11.7% | SW-620 colon 56.1% | MCF7 breast 56.9% | HCT-116 colon 58.2% | HCC-2998 colon 37.2% | KM12 colon 71.8%

CCOC(=O)c1cc2c(n1Cc1cccc(OC)c1)-c1oncc1CCC2
active: MDA-MB-435 melanoma -13.4%
inactive: BT-549 breast 42.4% | SW-620 colon 23.6% | MCF7 breast 14.1% | HCT-116 colon 25.2% | HCC-2998 colon 51.6% | KM12 colon 27.1%

COc1ccccc1CNC(=O)C1c2ccccc2C(=O)N(CC(C)C)C1c1cccs1 (stereo not drawn)
inactive: BT-549 breast 78.9% | MDA-MB-435 melanoma 71% | SW-620 colon 78.6% | MCF7 breast 66.4% | HCT-116 colon 59.9% | HCC-2998 colon 48.3% | KM12 colon 32.7%

O=C1CCC(N2C(=O)c3cccc(NCCCCCCOc4ccc(Nc5nccc(Nc6ccccc6)n5)cc4)c3C2=O)C(=O)N1 (stereo not drawn)
inactive: BT-549 breast 65.1% | MDA-MB-435 melanoma 75.9% | SW-620 colon 91% | MCF7 breast 66.8% | HCT-116 colon 77.6% | HCC-2998 colon 98.4% | KM12 colon 88.5%

Clc1ccc(Oc2ccc(Nc3ncnc4onc(-c5ccccc5)c34)cc2)c(Cl)c1
inactive: BT-549 breast 90.2% | MDA-MB-435 melanoma 103% | SW-620 colon 99.5% | MCF7 breast 80.6% | HCT-116 colon 85.4% | HCC-2998 colon 103% | KM12 colon 103%

O=C(c1nc2ccccc2[nH]1)C1C(c2ccc([N+](=O)[O-])cc2)C2CC3CCCCC3N2[C@@]12C(=O)Nc1cc(Cl)ccc12 (stereo partly drawn)
active: MCF7 breast 7.25%
inactive: BT-549 breast 46.9% | MDA-MB-435 melanoma 23% | SW-620 colon 31.6% | HCT-116 colon 17.9% | HCC-2998 colon 31.6% | KM12 colon 29.1%

CCc1ccc(CNCC(O)c2ccccc2)cc1 (stereo not drawn)
inactive: BT-549 breast 90.1% | MDA-MB-435 melanoma 69.9% | SW-620 colon 89.6% | MCF7 breast 29.8% | HCT-116 colon 47.8% | HCC-2998 colon 38.5% | KM12 colon 72.5%

COc1cccc2c(=O)c3c(sc12)c(NCCCNCCO)nc1ccccc13
inactive: BT-549 breast 84.8% | MDA-MB-435 melanoma 15% | HCT-116 colon 31.5% | HCC-2998 colon 37.9% | KM12 colon 31.3%
active: SW-620 colon -73.9% | MCF7 breast -13.6%

FC(F)(F)c1cccc(Nc2nc(-c3ccccc3)nc3ncccc23)c1
inactive: BT-549 breast 60.8% | MCF7 breast 68.2% | HCT-116 colon 28.5% | KM12 colon 38.1%
active: MDA-MB-435 melanoma -79.4% | SW-620 colon -53% | HCC-2998 colon -68.3%

Nc1no[n+]([O-])c1-c1nnc2c(n1)-c1ccccc1C2=O
inactive: BT-549 breast 80.8% | MDA-MB-435 melanoma 18.8% | SW-620 colon 29.9% | HCC-2998 colon 68.1% | KM12 colon 73.1%
active: MCF7 breast -48.9% | HCT-116 colon 1.78%

COc1ccccc1C1=C(Br)C(=O)c2nc(C)ccc2C1=O
inactive: BT-549 breast 90.4% | MDA-MB-435 melanoma 104% | SW-620 colon 87.9% | MCF7 breast 90.8% | HCT-116 colon 92.1% | HCC-2998 colon 102% | KM12 colon 103%

S=C1NC2(c3ccccc3)CCC(=S)N2c2ccccc21 (stereo not drawn)
inactive: BT-549 breast 107% | MDA-MB-435 melanoma 101% | SW-620 colon 108% | MCF7 breast 108% | HCT-116 colon 103% | HCC-2998 colon 127% | KM12 colon 108%

CCN(CC)c1cc(C)c2cc(NC(=O)c3cccc(OC)c3)ccc2n1
inactive: BT-549 breast 80.9% | MDA-MB-435 melanoma 74.2% | SW-620 colon 64.9% | MCF7 breast 73.1% | HCT-116 colon 70.1% | HCC-2998 colon 91.3% | KM12 colon 88.5%

Cn1c(=O)n(C)c2cc(CNCCNc3ccnc4cc(Cl)ccc34)ccc21
inactive: BT-549 breast 90.8% | MDA-MB-435 melanoma 38.7% | SW-620 colon 23.1% | MCF7 breast 74.2% | HCT-116 colon 28.1% | HCC-2998 colon 27.4% | KM12 colon 54.5%

COc1cc(NC(=O)CCSc2nc3ccccc3c(=O)n2CCc2ccccn2)cc(OC)c1OC
inactive: BT-549 breast 73.4% | MDA-MB-435 melanoma 101% | SW-620 colon 101% | MCF7 breast 62.4% | HCT-116 colon 85.5% | HCC-2998 colon 97.5% | KM12 colon 99.8%

CN1C(=O)N(C)C2(c3ccccc3)n3c(s/c(=C\c4ccccc4)c3=O)=NNC12c1ccccc1 (stereo not drawn)
inactive: BT-549 breast 105% | MDA-MB-435 melanoma 98.1% | SW-620 colon 88.6% | MCF7 breast 85.6% | HCT-116 colon 88.3% | HCC-2998 colon 110% | KM12 colon 88.2%

COc1cc2nc(NC3CCCC3)nc(NC3CCN(C(C)C)CC3)c2cc1OC
active: MDA-MB-435 melanoma -34.3%
inactive: BT-549 breast 76.7% | SW-620 colon 59.2% | MCF7 breast 39.8% | HCT-116 colon 66.5% | HCC-2998 colon 29.6% | KM12 colon 79.2%

O=C(CSc1nc2ccccc2c(=O)n1-c1ccccc1)Nc1ccc(C(=O)/C=C/c2ccc(Cl)cc2)cc1
inactive: BT-549 breast 111% | MDA-MB-435 melanoma 103% | SW-620 colon 99.1% | MCF7 breast 85.1% | HCT-116 colon 102% | HCC-2998 colon 109% | KM12 colon 100%

O=c1cc(-c2ccccc2)oc2cc(OCc3cn(Cc4ccc(F)cc4)nn3)cc(OCc3cn(Cc4ccc(F)cc4)nn3)c12
inactive: BT-549 breast 18.8% | MDA-MB-435 melanoma 40.9% | SW-620 colon 60.3% | MCF7 breast 53.3% | HCT-116 colon 18.2% | HCC-2998 colon 74.1% | KM12 colon 43.3%

O=C(Nc1ncc(Cc2cccc(C(F)(F)F)c2)s1)C1COc2ccccc2O1 (stereo not drawn)
inactive: BT-549 breast 90.7% | MDA-MB-435 melanoma 59.1% | SW-620 colon 81% | MCF7 breast 81.8% | HCT-116 colon 83.3% | HCC-2998 colon 98.5% | KM12 colon 76%

CCOC(=O)C1=CN(C)C=C(C(=O)OCC)C1c1cc(Br)c(OCC)c(OC)c1
active: HCC-2998 colon -16.5%
inactive: BT-549 breast 84.9% | MDA-MB-435 melanoma 15.6% | SW-620 colon 48.6% | MCF7 breast 14.7% | HCT-116 colon 43.9% | KM12 colon 48.4%

CCOC(=O)c1cc2c(n1Cc1ccccc1OC)-c1oncc1CCC2
inactive: BT-549 breast 54.9% | SW-620 colon 23.8% | MCF7 breast 14% | HCT-116 colon 29.5% | HCC-2998 colon 53.6% | KM12 colon 41.9%
active: MDA-MB-435 melanoma -1.95%

CC/C=C\C[C@H](O)C/C=C1/C(=O)C=C[C@@H]1C/C=C\CCCC(=O)OCCS(=O)(=O)c1ccccc1
inactive: MDA-MB-435 melanoma 28.3% | SW-620 colon 33.2% | MCF7 breast 18.9% | HCC-2998 colon 53.4% | KM12 colon 25.6%
active: BT-549 breast 2.95% | HCT-116 colon -23%

Fc1cccc(COc2ccc(Nc3ncnc4onc(-c5ccccc5)c34)cc2)c1
inactive: BT-549 breast 12.8% | SW-620 colon 19.8% | MCF7 breast 14%
active: MDA-MB-435 melanoma -54.7% | HCT-116 colon 8.15% | HCC-2998 colon 9.52% | KM12 colon 9.57%

CCN1CCN(c2cc(C)c3cc(NC(=O)c4ccc(OC)c(OC)c4)ccc3n2)CC1
active: MDA-MB-435 melanoma -42%
inactive: BT-549 breast 42.3% | SW-620 colon 16.7% | MCF7 breast 17.9% | HCT-116 colon 26.3% | HCC-2998 colon 81.9% | KM12 colon 26.2%

COc1cc(/C=C2\CCC/C(=C\c3cc(CN4CCCCC4)c(O)c(OC)c3)C2=O)cc(CN2CCCCC2)c1O
inactive: BT-549 breast 103% | MDA-MB-435 melanoma 76.8% | SW-620 colon 71.4% | MCF7 breast 52.5% | HCT-116 colon 60.1% | HCC-2998 colon 103% | KM12 colon 73.7%

CC(=O)c1ccc2oc(=O)n(Cc3ccc(C#N)cc3)c(=O)c2c1
inactive: BT-549 breast 102% | MDA-MB-435 melanoma 99.3% | SW-620 colon 100% | MCF7 breast 98.9% | HCT-116 colon 110% | HCC-2998 colon 102% | KM12 colon 102%

CC(=Nc1ccccc1)C1=C(O)C(Cc2ccc(F)cc2)NC1=O (stereo not drawn)
active: MDA-MB-435 melanoma -53.7%
inactive: BT-549 breast 36.8% | SW-620 colon 27.4% | MCF7 breast 16.3% | HCT-116 colon 27.5% | HCC-2998 colon 60.4% | KM12 colon 24.5%

O=C(Nc1ccc(C23CC4CC(CC(c5ccccc5)(C4)C2)C3)cc1)c1cccs1
inactive: BT-549 breast 68.9% | MDA-MB-435 melanoma 44.9% | SW-620 colon 82% | MCF7 breast 67.3% | HCT-116 colon 60.4% | HCC-2998 colon 74.8% | KM12 colon 64.8%

COC(=O)c1c2c(c(C)[n+]([O-])c1C)C(=O)C=C(NCc1ccccc1)C2=O
active: BT-549 breast -67.5% | MDA-MB-435 melanoma -89.6% | SW-620 colon -27.9% | MCF7 breast -62.1% | HCT-116 colon -12.6% | HCC-2998 colon -34.5% | KM12 colon -10.5%

COCCN(C(=O)Cc1cccs1)C(C(=O)NCc1ccc(OC)cc1)c1ccc(C(C)C)cc1 (stereo not drawn)
inactive: BT-549 breast 93.9% | MDA-MB-435 melanoma 104% | SW-620 colon 85.3% | MCF7 breast 85.4% | HCT-116 colon 68.7% | HCC-2998 colon 81.4% | KM12 colon 84.2%

CCCCN1CCN(c2ccc3nc(-c4ccc5nc(-c6ccc(OCC)cc6)[nH]c5c4)[nH]c3c2)CC1
inactive: BT-549 breast 83.9% | MDA-MB-435 melanoma 55.1% | HCT-116 colon 21.1% | HCC-2998 colon 90.3% | KM12 colon 49.1%
active: SW-620 colon 8.61% | MCF7 breast 1.77%

CCN1C(=O)N(c2ccccc2)C2Nn3c(s/c(=C4\C(=O)N(C(C)C)c5ccccc54)c3=O)=NC21 (stereo not drawn)
inactive: BT-549 breast 107% | MDA-MB-435 melanoma 99.7% | SW-620 colon 98.7% | MCF7 breast 98.8% | HCT-116 colon 105% | HCC-2998 colon 112% | KM12 colon 105%
